# Data reported in PubChem BioAssay (NCI).
# About 83,000 compounds went through this panel and 20% of them were active in at least one assay; those are over-represented in the sample as a whole.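 How to read the values: 0–100, growth inhibition (40 = 60% inhibited); 0, no net growth; -100 to 0, cell death (-40 = 40% of starting cells died; -100 = all dead).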 Values without a mark were called inactive. The source made the active and inactive calls. The calls were made as follows: active = growth percent below 10; inactive = the rest.
# Columns and labels:
# Assay in all cases: NCI-60 one-dose screen, 48 h (100 = growth as untreated, 0 = no growth, -100 = all killed)
# Conditions in all cases: 10 µM
# HOP-92 NSCLC = system: HOP-92 NSCLC
# NCI-H522 lung = system: NCI-H522 lung
# MDA-MB-231 breast = system: MDA-MB-231 breast
# RXF 393 renal = system: RXF 393 renal
# PC-3 prostate = system: PC-3 prostate
# SK-MEL-5 melanoma = system: SK-MEL-5 melanoma
# CCRF-CEM leukemia = system: CCRF-CEM leukemia
# OVCAR-4 ovarian = system: OVCAR-4 ovarian
# NCI/ADR-RES ovarian = system: NCI/ADR-RES ovarian
# BT-549 breast = system: BT-549 breast
# MDA-MB-435 melanoma = system: MDA-MB-435 melanoma
# SW-620 colon = system: SW-620 colon
# MCF7 breast = system: MCF7 breast
# HCT-116 colon = system: HCT-116 colon
# KM12 colon = system: KM12 colon
# SNB-19 CNS = system: SNB-19 CNS
# T-47D breast = system: T-47D breast
# HCC-2998 colon = system: HCC-2998 colon
SMILES,growth (HOP-92 NSCLC),growth (NCI-H522 lung),growth (MDA-MB-231 breast),growth (RXF 393 renal),growth (PC-3 prostate),growth (SK-MEL-5 melanoma),growth (CCRF-CEM leukemia),growth (OVCAR-4 ovarian),growth (NCI/ADR-RES ovarian),growth (BT-549 breast),growth (MDA-MB-435 melanoma),growth (SW-620 colon),growth (MCF7 breast),growth (HCT-116 colon),growth (KM12 colon),growth (SNB-19 CNS),growth (T-47D breast),growth (HCC-2998 colon)
COc1ccc(-n2c(SCC(=O)NNS(=O)(=O)c3ccccc3)nc3ccc(Cl)cc3c2=O)cc1,101%,86.5%,89.3%,100%,88.4%,98.9%,108%,98.2%,105%,105%,103%,105%,83.2%,95.6%,102%,–,–,–
Cc1ccc(-c2nc(C#N)c(S(=O)(=O)N3CCN(S(C)(=O)=O)CC3)o2)cc1,63.7%,–,77.6%,-35.2% (active),68.3%,55.2%,7.57% (active),48.1%,57.6%,58%,57.9%,-71.8% (active),5.73% (active),-74% (active),92.5%,93.9%,–,–
Fc1ccc(/C=C/c2nc3ccccc3n3c(-c4ccc(Cl)cc4)nnc23)cc1,67.6%,–,70%,58.8%,72.5%,76.5%,0.524% (active),69%,70.4%,79.3%,78.4%,44.3%,12.9%,41.8%,80.2%,–,60.9%,–
COc1cc2oc(-c3cccc(C(=O)Nc4ccc(Cl)cc4)c3)cc(=O)c2c(OCCNC(=O)[C@@H](N)CO)c1OC,-2.3% (active),–,3.78% (active),41.5%,–,-81.9% (active),-37.9% (active),86.7%,102%,58.9%,15.7%,-37.7% (active),-51.8% (active),23.6%,35.2%,–,–,20.5%
COc1ccc(Cc2nn(CC(=O)N/N=C/c3ccc([N+](=O)[O-])cc3)c(=O)c3c(C)noc23)cc1,91.6%,76.1%,61.2%,55.5%,–,92.8%,69.5%,1.77% (active),73.9%,87.4%,71.7%,60.9%,55%,27%,79.7%,–,73.5%,–
CC1[C@H]2[C@H](C[C@H]3[C@@H]4CC=C5c6sc(Nc7cccc(Cl)n7)nc6CC[C@]5(C)[C@H]4CC[C@@]32C)O[C@]12CC[C@@H](C)CO2 (stereo partly specified),99.6%,–,82.4%,123%,48%,59.3%,66.6%,104%,94%,83.5%,75.8%,104%,-66.6% (active),76.3%,84.9%,–,68%,102%
COc1ccc2[nH]cc(-c3nc(N)nnc3-c3cn(C)c4ncc(Br)cc34)c2c1,-2.43% (active),-55.1% (active),21%,-14% (active),–,-50.1% (active),1.4% (active),37.4%,12.5%,-38.5% (active),-38.8% (active),17.8%,4.79% (active),1.45% (active),5.71% (active),–,48.5%,11.8%
COC(=O)CNC(=O)COc1c(OC)c(OC)cc2oc(-c3cccc(C(=O)Nc4ccc(Cl)cc4)c3)cc(=O)c12,39.1%,64.9%,-1.24% (active),45.9%,34.7%,4.43% (active),94.7%,6.23% (active),47.5%,1.95% (active),28.5%,51.4%,22.5%,43.8%,41.5%,–,–,74.2%
Nc1nnc(-c2c[nH]c3ncc(Br)cc23)c(-c2c[nH]c3ccc(Br)cc23)n1,28.4%,21.9%,65%,-14.7% (active),26.6%,9.81% (active),5.14% (active),47.7%,52.9%,6.94% (active),22.4%,20.2%,15.7%,22.1%,37.5%,–,37.4%,75.7%
O=[N+]([O-])c1cccc(-c2nnc3c(/C=C/c4ccccc4O)nc4ccccc4n23)c1,51.2%,–,72.2%,52.6%,–,19.6%,47.5%,68.4%,57.5%,62.6%,40.7%,41.7%,22.1%,56.4%,37.5%,87%,26.3%,–
COc1cc(C2CC(c3ccccc3)=Nc3c(N)nc(N)nc3N2)ccc1Oc1nc(NCCO)nc(N2CCOCC2)n1 (stereo unspecified),86.3%,–,97.1%,95.7%,–,98.7%,92.4%,105%,109%,92.6%,102%,107%,83%,105%,102%,–,–,–
COc1cc(Nc2nc(O)c(/C=C3\C=Nc4ccccc43)s2)cc(OC)c1OC,-72.3% (active),-13.6% (active),-40.7% (active),-69.2% (active),-71.9% (active),-34.7% (active),14.9%,-63.9% (active),11.4%,-41.4% (active),-77.1% (active),-52.1% (active),-23.7% (active),-59.2% (active),-72.4% (active),–,–,-48.2% (active)
C#C[C@]1(O)CC[C@H]2[C@@H]3CC=C4c5sc(Nc6ccc(C(F)(F)F)cn6)nc5CC[C@]4(C)[C@H]3CC[C@@]21C,-7.64% (active),-51.1% (active),-34.2% (active),-37.9% (active),–,-97.1% (active),6.72% (active),20%,-19.9% (active),-50% (active),1.17% (active),-32.8% (active),-28.7% (active),-66.9% (active),-16.5% (active),8.33% (active),–,4.01% (active)
COc1ccccc1-n1cc(C#N)c(N)c1C(=O)c1ccc(Cl)cc1Cl,44.2%,–,46.4%,-8.31% (active),18.8%,17.3%,7.78% (active),61%,16.4%,31.4%,-38.3% (active),25%,16.4%,36.6%,22.9%,–,–,–
COc1cc(-c2nc3ccc(C)cc3[nH]2)ccc1OCc1nnc(-c2ccccc2Br)o1,84.3%,64%,69.7%,1.93% (active),–,41.1%,19.4%,80.7%,75%,55.7%,85.4%,91.9%,44.4%,61%,65.9%,73.9%,–,77.2%
CCOC(=O)c1ccc(NC(=O)CSC(CC(=O)c2sc(Nc3ccccn3)nc2C)c2ccccc2F)cc1 (stereo unspecified),-14.5% (active),–,10.5%,-12.1% (active),0.809% (active),7.25% (active),3.92% (active),41.1%,10.5%,-9.95% (active),-10.7% (active),0.242% (active),-17.3% (active),1.05% (active),-50.8% (active),–,–,-7.21% (active)
O=C(c1ccc(Cl)cc1)C(c1c[nH]c2ccccc12)c1c[nH]c2ccccc12,-15.7% (active),-82.6% (active),3.98% (active),-82.1% (active),-33.2% (active),-58.3% (active),2.45% (active),7.15% (active),11%,-38.2% (active),-68.6% (active),-52.6% (active),-69.3% (active),-91.4% (active),-5.68% (active),22.4%,–,–
O=C(c1ccccc1)c1ccc2nc(-c3ccccc3Br)[nH]c2c1,-90.6% (active),-74.9% (active),-8.52% (active),-90.4% (active),-19.4% (active),-97.6% (active),-9.65% (active),-54.8% (active),0.18% (active),-76.4% (active),-21% (active),-17.9% (active),-6.39% (active),-38.8% (active),-44.2% (active),–,-59.3% (active),–
C#C[C@]1(O)CC[C@H]2[C@@H]3CC=C4c5sc(Nc6cc(C)cc(C)n6)nc5CC[C@]4(C)[C@H]3CC[C@@]21C,-22.2% (active),–,-44.9% (active),-40% (active),-4.36% (active),-99.7% (active),5% (active),25.6%,0.407% (active),-50.4% (active),-6.28% (active),-86.9% (active),-89.7% (active),-56.1% (active),-16.7% (active),-39.1% (active),–,–
